Screening results: PubChem BioAssay, National Center for Advancing Translational Sciences (NCATS)
TDP1 cell CPT – qHTS for Inhibitors of human tyrosyl-DNA phosphodiesterase 1 (TDP1): qHTS in cells in presence of CPT | chicken DT40 Tdp1-/-;hTDP1 cells + 20 nM CPT, ATP luminescence, 48 h | Potency, µM (series often up to 46.2 µM), without a hit: at the top dose activity change, negative = growth inhibition, most hits filed as inhibitors | 12% of 420,000 active; note: potency is the fitted concentration of half-maximal effect; % is set by controls: 0 for no effect and ±100 for the full control effect; nearly all actives have a fitted effect of over 55% in size
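Chicken DT40 Tdp1-/- cells complemented with human TDP1, 400 cells/well, exposed to compounds plus 20 nM camptothecin for at least 48 h at 37 C; viability read as ATP content by CellTiter-Glo luminescence.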
uPA generation – qHTS for Inhibitors of Cell Surface uPA Generation; 0.31% of 330,000 active; cell surface uPA generation assay, qHTS; AID 540303, 2011; Potency, µM (titrated, usually from 38.3 µM), inactives show at the highest dose activity change, negative = inhibition, usual class: inhibitors; active = well fitted inhibition curve with a large enough effect; inconclusive = small, poorly fitted or top-dose-only effect; inactive = no such curve, though single readings can be large or run the other way; tested in mouse RAW 264.7 cells; note: potency is the fitted concentration of half-maximal effect; % is set by controls: 0 for no effect and ±100 for the full control effect; nearly all actives have a fitted effect of over 55% in size
miR-21 reporter – qHTS Assay for Modulators of miRNAs and/orActivators of miR-21. Potency, µM (series often up to 38.3 µM), for inactives: at the top dose activity change, positive = activation, usual class: activators. 340,000 tested, under 10 active. HeLa miR-21 FLuc reporter, luciferase, 48 h;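 note: % of control where 0% means no effect; miR-21 action dims this reporter so a rising signal means less miR-21 action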
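HeLa miR-21-FLuc reporter line, endogenous miR-21; 2000 cells/well in DMEM/10% FBS; compound titration up to ~40uM final, 48 h, 37 degree Celsius; luciferase detection reagent, 15 min lysis, CCD luminescence.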
TDP1 inh – qHTS Assay for Inhibitors of Tyrosyl-DNA Phosphodiesterase (TDP1). Tyrosyl-DNA phosphodiesterase 1 (Homo sapiens), Q9NUW8. recombinant TDP1, AlphaScreen DNA substrate cleavage. Potency, µM (highest dose often 130 µM), for inactives: top-dose activity change, negative = inhibition, hits mostly inhibitors. 0.28% of 350,000 active; note: potency is the fitted concentration of half-maximal effect; % is set by controls: 0 for no effect and ±100 for the full control effect; nearly all actives have a fitted effect of over 40% in size
Target sequence (Q9NUW8 whole entry, looked up): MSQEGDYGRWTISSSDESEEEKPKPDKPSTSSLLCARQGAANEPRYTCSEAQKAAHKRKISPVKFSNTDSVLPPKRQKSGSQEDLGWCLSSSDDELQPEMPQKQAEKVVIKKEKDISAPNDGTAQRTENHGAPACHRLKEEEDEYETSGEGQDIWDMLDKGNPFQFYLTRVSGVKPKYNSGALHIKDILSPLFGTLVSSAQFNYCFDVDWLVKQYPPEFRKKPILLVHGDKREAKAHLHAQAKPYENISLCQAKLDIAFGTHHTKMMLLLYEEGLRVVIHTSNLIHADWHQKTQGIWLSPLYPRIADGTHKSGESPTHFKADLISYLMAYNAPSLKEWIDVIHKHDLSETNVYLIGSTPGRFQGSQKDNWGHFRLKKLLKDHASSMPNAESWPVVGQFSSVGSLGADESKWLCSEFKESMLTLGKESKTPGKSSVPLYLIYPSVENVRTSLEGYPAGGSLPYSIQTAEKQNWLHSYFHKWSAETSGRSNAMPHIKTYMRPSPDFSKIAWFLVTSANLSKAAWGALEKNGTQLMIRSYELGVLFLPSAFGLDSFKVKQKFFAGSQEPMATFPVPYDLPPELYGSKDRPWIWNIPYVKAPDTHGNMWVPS
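Recombinant human Tdp1 (E. coli-expressed, 1 nM final) preincubated with compounds 15 min at room temperature, then 5'-biotin/3'-phosphotyrosine-FITC DNA substrate (15 nM final) added for 5 min. AlphaScreen beads (10 ug/ml final) added 10 min; cleavage lowers signal.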
DT40 TDP1 no CPT – qHTS for Inhibitors of human tyrosyl-DNA phosphodiesterase 1 (TDP1): qHTS in cells in absence of CPT; DT40 Tdp1-/- hTDP1 cells, no CPT, ATP luminescence, 48 h; Potency, µM (titrated, usually from 46.2 µM), for the others: at the top dose activity change, negative = growth inhibition, usual class: inhibitors; 15% of 420,000 active; note: potency is the fitted concentration of half-maximal effect; % is set by controls: 0 for no effect and ±100 for the full control effect; nearly all actives have a fitted effect of over 55% in size
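Readout: luminescence from CellTiter-Glo after 30 min in the dark at RT. Cells: DT40 Tdp1-/- with stable hTDP1, 400/well. Exposure: compounds alone, ≥48 hr, 37 °C.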
Starred values were filed as active, the others as inactive; ? = inconclusive; · = not tested or not shown; [ ] = dose if it differs, or a comment. This is a sample that favours compounds with a hit; in the whole collection about 16% have one here. Unless noted, calls come from the whole dose curve; as a rule, active = well fitted curve in the direction sought with a large enough effect; inconclusive = small, poorly fitted or top-dose-only effect, or another doubt; inactive = no such curve, though single readings can be large; an effect the other way counts as inactive or inconclusive.

SMILES	TDP1 cell CPT	uPA generation	miR-21 reporter	TDP1 inh	DT40 TDP1 no CPT
N#C/C(=C\c1ccc(N2CCCCC2)o1)C(N)=O	-1%	-5%	-23%	-4%	-16%
Cc1nc(N)sc1-c1csc(Nc2cccc(C(=O)O)c2)n1	-6%	10%	-4%	·	7%
CCN(CC)CCN(C(=O)/C=C/c1cccs1)c1nc2ccc(Cl)cc2s1	?	19%	-4%	8%	?
CC(C)c1cc(-c2cc(-c3ccc(Cl)cc3)on2)nc(NC2CCCC2)n1	-21%	8%	5%	0%	?
CCOC(=O)c1c(C)[nH]c(CCC(=O)Nc2ccccc2C(=O)OC)c1C	?	·	1%	3%	23µM*
CN(C(=O)CSc1nnc(Cc2cccc3ccccc23)n1N)C1CCS(=O)(=O)C1 (stereo not drawn)	4%	2%	0%	-1%	0%
COc1cccc(C(C)NC(=O)Nc2ccccc2Cl)c1 (stereo not drawn)	21µM*	-9%	1%	-2%	?
COc1cc(CN2CCN(Cc3ccc(C(F)(F)F)cc3)CC2)cc(OC)c1OC	23µM*	-8%	9%	·	21µM*
CC(C)(C)S(=O)N1Cc2cc(C(=O)N[C@@H]3CCN(Cc4ccccc4)C3)nc(-c3cccc(-c4cc5ccccc5o4)c3)c2[C@@H]1CCO (stereo partly drawn)	?	·	·	·	23µM*
O=C1NC(=Nc2cccnc2)S/C1=C\c1cccc(F)c1	?	-15%	-1%	0%	13µM*
Clc1ccc(C2Nc3cccc4cccc(c34)N2)cc1	?	4%	-3%	10%	?
CCOc1ccc(NS(=O)(=O)c2ccc3c(c2)NC(=O)CCS3)cc1	?	·	14%	3%	12µM*
COc1ccc(-c2cc(NC=O)c3ncc(-c4ccc(C(C)=O)cc4)n3c2)cn1	5.2µM*	·	·	·	7.3µM*
COc1ccc(-c2cc(-c3nnc(COC(=O)CC4CC5CCC4C5)o3)c3ccccc3n2)cc1OC (stereo not drawn)	21µM*	4%	1%	0%	21µM*
Cc1cc(C(=O)OCC(=O)NC2CCCCC2C)c2ccccc2n1 (stereo not drawn)	-18%	-1%	·	0%	-1%
O=C(c1ccc(Cn2c(=O)[nH]c3ccccc3c2=O)cc1)N1CCN(c2ccccc2)CC1	18µM*	-7%	-3%	2%	15µM*
O=C(O)/C=C/C(=O)Nc1cccnc1	6%	-5%	-1%	5%	-2%
Cc1nc2ccc3nc(NC(=O)c4ccc5c(c4)OCCO5)sc3c2s1	?	1%	-13%	89µM*	3%
Cc1ccn2c(NCc3ccccc3)c(-c3cccs3)nc2c1	16µM*	-4%	-57%	5%	23µM*
CCOc1nc(NCCN2CCOCC2)nc(NC(C)C)n1	-2%	3%	-5%	3%	-16%
CCCCn1c(N)c(N(CCC(C)C)C(=O)C2CC(=O)N(c3cccc(SC)c3)C2)c(=O)[nH]c1=O (stereo not drawn)	-15%	7%	·	·	5%
O=C(COc1ccccc1Cl)Nc1nc(-c2ccncc2)cs1	15µM*	0%	·	-7%	16µM*
Fc1ccc2c(c1)Sc1ccc(Cl)cc1CC2N1CCN(CCC2OCCO2)CC1 (stereo not drawn)	?	0%	·	·	18µM*
COc1ccc(NC(=O)c2c(C)oc3ccc(O)c(CN4CCOCC4)c23)cc1	-21%	·	1%	-2%	3%
COCc1cc(C)nc2sc(C(=O)NN)c(-n3cccc3)c12	-5%	-4%	-24%	3%	-29%
SMILES	TDP1 cell CPT	uPA generation	miR-21 reporter	TDP1 inh	DT40 TDP1 no CPT
CC(Sc1nnc(C2CC2)n1C1CC1)C(=O)c1ccc(F)cc1 (stereo not drawn)	3%	-6%	·	2%	11%
O=c1oc2ccccc2c(Nc2ccc(O)cc2)c1[N+](=O)[O-]	?	-16%	-15%	0%	-15%
CCOC(=O)c1cn2nc(-c3ccc(OCC)cc3)cc2nc1C1CCN(C(=O)OC(C)(C)C)CC1	?	4%	0%	2%	16µM*
Nc1ccc(Oc2ncccn2)cc1	?	-5%	-7%	·	23µM*
CC(=O)OCCN1c2ccccc2Sc2cnccc21	?	·	·	·	15µM*
O=c1[nH]c(Nc2ccc3c(c2)OCCO3)nnc1Cc1ccc(Cl)cc1	?	3%	3%	4%	?
COc1ccc(CCNC(=O)c2ccc(F)c(S(=O)(=O)N3CCCCC3)c2)cc1	?	·	·	·	23µM*
CCCCN(Cc1ccc(Cl)c(Cl)c1)c1ccc(Br)cn1	-3%	·	·	·	?
COc1ccc(-c2nc3sc(CCNC(=O)c4ccc(Br)o4)c(C)n3n2)cc1	16µM*	·	-21%	8%	16µM*
COc1ccc(Oc2ccc(NC(=O)c3ccccc3C)cc2)cc1	?	-2%	17%	-2%	21µM*
CC(C)CNC(=O)C1(C)CCN1C(=O)c1ccc(C(C)(C)C)cc1 (stereo not drawn)	10µM*	·	·	·	8.2µM*
CCOC(=O)Cn1c(=O)oc2cc(S(=O)(=O)N3CCN(c4ccccc4OC)CC3)ccc21	-5%	·	-2%	6%	-20%
CCc1ccc(C(=O)C(C)OC(=O)C2COc3ccccc3O2)cc1 (stereo not drawn)	-5%	1%	-10%	0%	-2%
CCC(C)(O)c1[nH]c2ccc(C(=O)OC)cc2c1C (stereo not drawn)	-7%	-5%	-32%	·	-19%
OCCN1CCN(Cc2cc(Cl)c3cccnc3c2O)CC1	?	·	26%	12%	?
CCOC(=O)c1c(NC(=O)COc2ccccc2)sc2c1CC(C)(C)NC2(C)C	?	-1%	-2%	5%	16µM*
COc1cc(-c2coc3c(C(=O)NCc4ccc(C(F)(F)F)cc4)cccc23)ccc1O	15µM*	·	·	·	21µM*
COC(=O)[C@@]12C[C@@H](CC(=O)NCc3ccccc3)C(=O)N(Cc3cccc4ccccc34)C1=CCC(C)(C)C2	?	·	·	·	18µM*
CSCCC(NS(=O)(=O)c1ccc(Cl)cc1)C(=O)OCC(=O)NC1CCCCC1 (stereo not drawn)	-10%	4%	-2%	-2%	-13%
COC(=O)C/C=C/C(C)C(OC)c1ccccc1Br (stereo not drawn)	·	·	·	4%[21 µM]	·
Cc1ccc(NS(=O)(=O)c2ccc3c(c2)NC(=O)C(C)C(=O)N3)cc1F (stereo not drawn)	-30%	·	1%	11%	?
CCc1ccc(OCC(=O)Oc2ccc([N+](=O)[O-])cc2)cc1	6%	16%	-5%	·	20%
O=[N+]([O-])c1cc(Cl)cc(/C=N/Nc2nc3ccccc3s2)c1O	0.33µM*	9%	-24%	5%	0.92µM*
COC(=O)C(C(=O)OC)c1ccc(N)cc1	7%	3%	5%	1%	-3%
